Source: ChEMBL document CHEMBL4513216, “Probing the Open Global Health Chemical Diversity Library for Multistage-Active Starting Points for Next-Generation Antimalarials” (ACS Infect Dis, 2020)
The campaign covered roughly 68,000 compounds. About 2,700 (4%) showed an effect of 50% or more. The list comes from a sample in which strong results are over-represented; it also holds similar structures and randomly drawn compounds.

Tested on: Plasmodium berghei
Assay: Screen against P. berghei liver stage (PbLuc), transformed with Luciferase, at 2uM
Assay type: functional, HepG2
Details: tested at 2 uM

SMILES | INHIBITION
Cc1ccc(CN2CCCC23CCN(S(=O)(=O)c2ccccc2)C3)o1 (stereo unspecified) | -30.74%
CC(CO)Nc1ccc(-c2nc(Cc3ccc(F)cc3)no2)cn1 (stereo unspecified) | 57.75%
Cc1cc(-c2cnn(CCNC(=O)c3cc[nH]n3)c2C2CC2)on1 | -2.47%
Cc1cccnc1CNC(=O)CC1C(=O)NCCN1CC(C)(C)C (stereo unspecified) | -26.52%
CCN1C(=O)C(c2ccccc2)CC12CCN(c1ncccn1)CC2 (stereo unspecified) | 30.4%
O=C(Nc1ccc(F)c(-n2cccc2)c1)NC1(CCO)CCOCC1 | -13.38%
C[S+]([O-])c1nncn1CC(=O)c1ccc(Br)cc1 (stereo unspecified) | -59.71%
O=C(c1ccnc(-n2ccnc2)c1)N1CCCC(n2ccnc2)C1 (stereo unspecified) | 70.27%
Cc1nnc(N2CC[C@H]3C[C@H](C(=O)N(C)C)O[C@@H]3C2)s1 | 4.42%
Cc1noc([C@H]2C[C@H]3OCC[C@H]3N(Cc3ccncc3)C2)n1 | 29.81%
Cc1ccc(N2CCC(C(=O)O)(n3ccc(C(C)C)n3)CC2)nn1 | -12.36%
c1ccc(C[C@H]2CN(Cc3nccs3)CC[C@@H]2OCC2CC2)cc1 | 41.79%
CCOCC1CN(Cc2cnn(C)c2)Cc2ncn(C)c21 (stereo unspecified) | -20.41%
O=C(CC1CC1)N[C@@H]1CN(Cc2ccncc2)C[C@@H]2CCCO[C@@H]21 | 29.01%
Cc1nc(C(=O)N(C)C2CC(=O)N(Cc3ccccc3)C2=O)cs1 (stereo unspecified) | 50.42%
CC(O)CN1CCN(Cc2nnc(C3CC3)o2)CC1 (stereo unspecified) | 7.54%
Cc1ccc(CNCC2Cn3nnc(-c4cccc(F)c4)c3CO2)o1 (stereo unspecified) | -17.26%
Cc1cc(C)c(OCC(=O)NS(=O)(=O)c2cccnc2)c(C)c1 | -76.17%
c1csc(CN2CCCN(c3ccc(Cn4ccnc4)cn3)CC2)c1 | 17.61%
Cn1ccc(C(=O)N2CCCC2c2cc[nH]n2)n1 (stereo unspecified) | 16.43%
C=C(C)COc1cccc(C(=O)N(C)C(C)c2c(C)n[nH]c2C)c1 (stereo unspecified) | -10.92%
CCOc1ccccc1CCNC(=O)NCC(O)c1ccsc1 (stereo unspecified) | 53.63%

SMILES | INHIBITION
O=C(O)[C@]12CCCN(Cc3ccsc3)C[C@H]1CN(c1ccccn1)C2 | 27.73%
Cc1ccc(C)c(CC(=O)NC2CCS(=O)(=O)CC2)c1 | 29.13%
O=C(Nc1ccc(-c2ccccc2)cc1)N1C[C@@H]2CNC[C@]2(C(=O)O)C1 | 51.42%
CN(C)S(=O)(=O)N1C[C@H]2CC[C@@H](C1)N(Cc1ccc(F)c(F)c1)C2 | 53.12%
Cc1cccc(C(=O)NCc2ccccc2)n1 | 5.09%
c1cnn(CC2CCCN2c2ncnc3ccsc23)c1 (stereo unspecified) | -16.42%
CC1CN(Cc2ccccc2)CCCN1CCCS(C)(=O)=O (stereo unspecified) | 53.99%
Cc1oncc1C(=O)NCC(c1ccccc1Cl)N1CCOCC1 (stereo unspecified) | 8.6%
O=C(CCC1CCCC1)NCCn1nc(C2CCNC2)c2nccnc21 (stereo unspecified) | 26.52%
c1cc(-c2cncc(C3CCNCC3)n2)n[nH]1 | 29.25%
O=C(NCc1ccncc1)N(Cc1ccccc1F)C1CC1 | 14.83%
COc1ccc(CC(=O)N2CC[C@@H]3[C@H](CC2)N(C)CCS3(=O)=O)cc1 | 24.64%
O=C(c1ccno1)N1CCO[C@@H]2CC(COCc3ccccn3)C[C@H]21 (stereo partly specified) | 43.24%
Cc1noc(C)c1CN1CC[C@H]2OCC[C@@]2(C(=O)NC2CCCC2)C1 | -6.61%
O=C(C1CC1)N1CCN(C(=O)CSc2ccccn2)[C@H]2CS(=O)(=O)C[C@H]21 | -32.88%
CCCNC(=O)C1CCN(CC2(O)CCC(C)CC2)CC1 (stereo unspecified) | 50.03%
CN(C)c1cc2c(nn1)CCN(C(=O)C1Cc3ccccc3O1)C2 (stereo unspecified) | 11.24%
Cc1ccccc1C(=O)N1C[C@@H]2C(CN(C)CCc3ccccn3)[C@@H]2C1 (stereo partly specified) | 56.21%
NC(=O)c1nc2c(s1)CCN(Cc1ccccc1)CC2 | -14.74%
CN(C)c1nc(N)nc(CN2CCCC2c2cccs2)n1 (stereo unspecified) | -43.18%
CCOC(=O)c1cnn(-c2cc(Oc3cccc(C)c3)ncn2)c1N | -58.53%
CCC(CNC(=O)c1nc(=O)[nH][nH]1)Oc1cccc(F)c1 (stereo unspecified) | 6.92%

SMILES | INHIBITION
Cc1oc(C(C)C)cc1C(=O)N1CCN(c2cnn(C)c(=O)c2)CC1 | 86.36%
Cc1cccc(CN2C[C@@H]3CN(C(=O)NC(C)C)C[C@@H]3C2=O)n1 | 35.34%
CSCC(CCO)NC(=O)Nc1cccc(Br)c1C (stereo unspecified) | -29.43%
CCOC(=O)c1nc(COc2c(C)occc2=O)no1 | 54.13%
CN(C)Cc1nn(C)c2c1CCN(C(=O)c1cccnc1)C2 | 47.97%
Cc1oc(-c2nc(C#N)c(NC(C)(C)C)o2)cc1S(=O)(=O)N1CCCC1 | 58.42%
CC(C)c1cnc(CN(C)C2CCN(CCc3cnn(C)c3)C2)o1 (stereo unspecified) | 5.59%
Cc1nccnc1N1C[C@H]2CN(C3CCOCC3)C[C@@]2(C(=O)O)C1 | 8.93%
CN(C)C(=O)C1(CCCc2ccncc2)CCCN1 (stereo unspecified) | 54.82%
CC(C)(C)c1csc(CNC(=O)C2NCCc3[nH]cnc32)n1 (stereo unspecified) | 12.08%
O=C1CC(c2ccc3ccccc3n2)c2c(n[nH]c2C2CCC2)N1 (stereo unspecified) | 46.3%
O=S1(=O)C[C@@H]2[C@H](C1)N(Cc1cccc(O)c1)CCN2CC1CC1 | 59.94%
Cn1cccc1C(=O)NC[C@H]1C[C@@H]2CN(C(=O)c3ccno3)C[C@H]2O1 | 50.32%
COCCc1noc(CN2CCCc3cccc(OC)c32)n1 | -61.35%
N#CC1(C(=O)NCC2CCC3(CCNCC3)O2)CC1 (stereo unspecified) | 49.07%
CC(C)CC(=O)NS(=O)(=O)c1ccc2c(c1)OCCCO2 | -32.2%
CO[C@@H]1CO[C@@]2(CCCN(Cc3nc(C)cs3)C2)C1 | -61.54%
CN(Cc1nc2c(cnn2C)c(=O)[nH]1)Cc1ccco1 | 27.5%
Cc1cccc2c1cnn2CCCNC(=O)c1cnn(C)c1 | 2.66%
N#Cc1nc(COc2ccc3c(c2)OCO3)oc1N1CCCC1 | -9.89%
Cc1cc(=O)n2ncnc2n1CC(O)c1ccccc1Cl (stereo unspecified) | 5.36%
COC(=O)c1cc(C2CC2)nc2c(Cl)cnn12 | 70.37%

SMILES | INHIBITION
Cc1cc(C)n(C2CCCN(C(=O)c3ccc(N(C)C)nc3)C2)n1 (stereo unspecified) | -35.65%
O=C(c1ccco1)N1CCC2(CCCN(c3ncccn3)C2)C1 (stereo unspecified) | -18.02%
CNC(=O)[C@H]1C[C@H]2CN(Cc3cccc(C)c3)C[C@@H]1O2 | 14.09%
Cc1ccc2nc(C)c(C)c(C(=O)NCCCn3ccnn3)c2c1 | 56.21%
Cc1nc(N2CCOCC2)nc2c1CCN(Cc1nccn1C)CC2 | 13.25%
Cc1ccc(CN2CCc3ncnc(-c4cccnc4)c3CC2)o1 | 18.57%
Cc1ncnc2c1CCN(Cc1cccs1)CC2 | -8.24%
CC(=O)N1C[C@H]2CC[C@@H](C1)N(S(=O)(=O)c1ccc(F)cc1Cl)C2 | -11.81%
CN(CC1COCCO1)c1ncnc2cc(F)ccc12 (stereo unspecified) | 22.62%
COc1ccc(-c2cc3cccn(CC(=O)N4CCOCC4)c-3n2)cc1 | -16.87%
Fc1cccnc1O[C@@H]1CN(Cc2ccco2)[C@@H]2CCCO[C@@H]21 | -8.22%
Cc1noc([C@]23COC[C@H]2CN(C(=O)Cc2ccsc2)C3)n1 | 15.36%
COCc1nc(C(=O)NS(=O)(=O)c2cc(F)ccc2F)cs1 | 29.37%
CS(=O)(=O)NCCNc1ncnc2cccc(F)c12 | 17.73%
CCc1ncc2c(n1)CN(Cc1nnc(Cc3ccccc3)o1)CC2 | -11.33%
CCc1nc(CN2CCCC(NCc3cc(C)no3)C2)no1 (stereo unspecified) | -2.1%
O=C(Cc1cccs1)NCC(=O)Nc1cn[nH]c1 | 28.49%
CC(C)S(=O)(=O)N1CCCC(c2cccc(C(=O)O)c2)C1 (stereo unspecified) | 49.88%
Cc1cc(CNC(=O)N2CCN(Cc3ccccc3)C[C@H]2C)on1 | -4.53%
Cc1ccc(S(=O)(=O)Cc2noc([C@@H]3C[C@@H](O)CN3C)n2)cc1 | 32.59%
CCOCCn1c(=O)[nH]c2cc(C(=O)N(C)Cc3nc(C)cs3)ccc21 | 51.98%
COCCn1cc(NC(=O)NCC(c2cccc(F)c2)N(C)C)cn1 (stereo unspecified) | 45.57%

SMILES | INHIBITION
O=C(CSc1ccccc1F)NS(=O)(=O)c1ccc2c(c1)OCCO2 | 12.81%
CCC(O)CN1CCN(C(=O)c2ccn(-c3ccccc3)n2)CC1 (stereo unspecified) | 14.97%
NC(=O)Nc1cccc(CNC(=O)CCCc2ccccc2)c1 | 3.01%
Cn1cc(CN(C(=O)c2ccc3ncsc3c2)C2CC2)cn1 | 57.34%
COc1cc(C2SCC(=O)Nc3n[nH]cc32)cc(OC)c1O (stereo unspecified) | -33.37%
Fc1cccnc1Oc1cc(F)c(CN2CCCC2)c(Cl)c1 | -42.73%
Cc1nc(CN2CC[C@@H]3O[C@@H](C(=O)N4CCOCC4)C[C@@H]32)cs1 | 34.24%
Cc1ccc(N(Cc2ccco2)C(=O)Cc2cc(=O)n(C)[nH]2)cc1 | -12.06%
CCOC(=O)C1CCN(C(=O)CN2CCCC2c2ccccc2C)CC1 (stereo unspecified) | -16.19%
CN(CCc1ccccn1)Cc1nccn1Cc1ccccc1 | -9.98%
Cc1nc(N2CCCCC2)ncc1-c1cc(=O)[nH]c(N2CCCC2)n1 | 17.48%
O=C(CCN1CCC(C(=O)c2cc(F)ccc2F)CC1)NC1CCCC1 | 64.9%
Cc1ccc(C)c(C(=O)Nc2ccc(OC3CCN(C)CC3)cc2)c1 | 29.71%
CN1CCCC(c2cccc(-c3cccc(F)c3)n2)C1 (stereo unspecified) | 13.88%
COCC1CN(C(=O)Cc2cccc(F)c2)Cc2ccnn2C1 (stereo unspecified) | 13.52%
CC(CNC(=O)c1nnn(-c2ccccc2)c1C(F)(F)F)N(C)C (stereo unspecified) | -10.14%
Cc1cc(C)c(CNC(=O)c2ccc3c(c2)CCC3)c(=O)[nH]1 | 58.52%
Cc1cnc(N2CCCC3(COCCN(c4ccc(C)nn4)C3)C2)nc1 (stereo unspecified) | 20.21%
